Most compounds without a hit are left out; they make up all but 2.6% or so of the library.
PHOSPHO1 inh: PubChem AID 1565. recombinant PHOSPHO1, absorbance phosphatase assay. 290,000 compounds, 1.1% hits. Phosphoethanolamine/phosphocholine phosphatase (Homo sapiens), Q8TCT1. inhibition, % at 13.3 µM; in the data active = inhibition above about 60%
eIF4H inh: human eIF4H binding inhibitors, primary screen, translation initiation inhibitor project, biochemical, uHTS, fluorescence polarization; Eukaryotic translation initiation factor 4H (Homo sapiens), Q15056; AID 2012, 2009; 290,000 compounds, 0.94% hits; eIF4H fluorescence polarization binding assay; inhibition, % at 35 µM;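 also: calls also rest on retests at 20 µM and on dose response follow-up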
PABP FP inh: PABP poly(A) RNA binding inhibitors, primary screen, biochemical, fluorescence polarization, uHTS. AID 2014, 2009. calls only at 35 µM. 290,000 compounds, 1% hits;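 also: calls also rest on retests at 20 µM and on dose response follow-up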
Target sequence (P11940 whole entry, looked up): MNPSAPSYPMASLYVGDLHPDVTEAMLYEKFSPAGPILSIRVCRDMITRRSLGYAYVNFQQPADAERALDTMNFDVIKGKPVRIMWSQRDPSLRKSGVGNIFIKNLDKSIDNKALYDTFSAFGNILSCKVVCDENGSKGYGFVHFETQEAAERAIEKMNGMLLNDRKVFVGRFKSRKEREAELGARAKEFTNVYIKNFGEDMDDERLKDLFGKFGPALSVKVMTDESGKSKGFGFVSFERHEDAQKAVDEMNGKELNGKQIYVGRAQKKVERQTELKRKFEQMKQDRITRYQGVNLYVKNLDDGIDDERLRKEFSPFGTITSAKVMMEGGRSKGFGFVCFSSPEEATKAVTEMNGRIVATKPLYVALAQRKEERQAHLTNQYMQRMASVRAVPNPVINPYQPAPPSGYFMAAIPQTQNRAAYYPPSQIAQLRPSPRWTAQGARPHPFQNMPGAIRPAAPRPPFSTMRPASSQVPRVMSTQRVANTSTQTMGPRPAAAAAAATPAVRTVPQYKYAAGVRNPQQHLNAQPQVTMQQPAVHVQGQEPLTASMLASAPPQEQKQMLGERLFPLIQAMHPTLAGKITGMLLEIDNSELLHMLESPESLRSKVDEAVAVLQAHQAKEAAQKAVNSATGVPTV
PABP1 MLLE inh: inhibitors of PABP1 MLLE–PAM2 peptide binding, primary screen, biochemical, fluorescence polarization, FITC-PAM2, GST-MLLE; Polyadenylate-binding protein 1 (Homo sapiens), P11940; inhibition, % at 20 µM; 360,000 compounds, 0.36% hits; in the data active = inhibition above about 35%, passing the limit was not always enough
A3G deaminase: APOBEC3G DNA deaminase inhibitors, primary screen, biochemical, fluorescence, single-stranded DNA substrate, uHTS; DNA dC->dU-editing enzyme APOBEC-3G (Homo sapiens), Q9HC16; 330,000 compounds, 0.28% hits; recombinant A3G, ssDNA deamination FAM/TAMRA fluorescence; AID 493012, 2011; inhibition, % at 20 µM;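 active = inhibition of at least 40% at 20 µM, with no more than 30% in the related APOBEC3A deaminase screen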
A3A deaminase: APOBEC3A ssDNA deaminase inhibitors, primary screen, selectivity assay for APOBEC3G inhibitor project, biochemical, FAM/TAMRA oligo cleavage fluorescence. DNA dC->dU-editing enzyme APOBEC-3A (Homo sapiens), P31941. recombinant A3A, FAM/TAMRA ssDNA deamination fluorescence. inhibition, % at 20 µM. 330,000 compounds, 0.41% hits. AID 493011, 2011;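 active = at least 40% inhibition at 20 µM here, with at most 30% in a related deaminase screen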
Each line names hits and unclear results; the compound was inactive in the other large screens; ! = not confirmed by another sample. Unless noted, no rule for the calls is given here.

C/C(=N\Nc1ccc(C(=O)O)cc1)c1ccc(Br)cc1	eIF4H inh 50.9
O=C(Cn1c(=O)n(Cc2ccco2)c(=O)c2c3c(sc21)CCCCC3)c1ccccc1	eIF4H inh 74, PABP FP inh active
NC(=O)CC1NC(=O)c2cc([N+](=O)[O-])cc(I)c2OCCC(C(N)=O)NC(=O)[C@@H]2CCCN2C1=O (stereo partly specified)	eIF4H inh active (no result: PABP1 MLLE inh)
CC(=O)OC1COC(OC(C)=O)CO1 (stereo unspecified)	none (no result: PHOSPHO1 inh, eIF4H inh, PABP FP inh, A3G deaminase, A3A deaminase)
O=C(N/N=C/c1ccco1)c1cccc(N2Cc3ccccc3C2)c1	eIF4H inh 91, PABP FP inh active
CN1Cc2c(N)cccc2C(c2ccccc2)C1 (stereo unspecified)	eIF4H inh inconclusive, PABP1 MLLE inh 79.6!
COc1cccc(NC2=C(Cl)C(=O)OC2OC(=O)c2ccco2)c1 (stereo unspecified)	none
CCCOc1ccc(N2C(=O)CC(NNC(=O)c3ccc(COc4ccccc4)o3)C2=O)cc1 (stereo unspecified)	PABP FP inh active
O=C(NNC(=O)c1cc2cc3ccccc3nc2s1)c1cccc(C(F)(F)F)c1	eIF4H inh 51
Cc1cc(=O)[nH]c(SCC(=O)Nc2ccc(C(=O)O)cc2)n1	PABP1 MLLE inh 47
Cn1c(COc2ccccc2)nnc1SCc1nc2ccccc2[nH]1	none
C1CSC2(N1)C1CC3CC2CC(C1)C31NCCS1 (stereo unspecified)	PHOSPHO1 inh 61
CC(C)CCNC(=O)C(c1ccc(O)cc1)N(C(=O)C1COc2ccccc2O1)c1cccc(O)c1 (stereo unspecified)	PHOSPHO1 inh 64
O=C1CC(SC(=S)C2CCCC2=O)C(=O)N1 (stereo unspecified)	PABP1 MLLE inh 46 (no result: PHOSPHO1 inh, eIF4H inh, PABP FP inh, A3G deaminase, A3A deaminase)
Cc1cc2oc(=O)cc(CN3CCCCC3)c2cc1O	PHOSPHO1 inh 61
O=C(Oc1csc(=S)n1C(=O)c1ccccc1)c1ccccc1	PHOSPHO1 inh 83
OCC(O)CNC(=S)NC1CCCCC1 (stereo unspecified)	PABP1 MLLE inh 42
O=C(Cn1nc(C(F)F)cc1C(F)F)NNC(=S)Nc1ccc(Cl)cc1	PHOSPHO1 inh 100
Cc1nc(NC(=S)NC(=O)c2ccco2)sc1C(=O)N(C)C	PABP1 MLLE inh 41
CCc1nnc(NC(=O)CCC(=O)N2CCN(Cc3cc(Cl)ccc3OC)CC2)s1	none
CC(=O)NC(c1ccccc1)c1nc(-c2cccc(CO)c2)cs1 (stereo unspecified)	none (no result: PHOSPHO1 inh, eIF4H inh, PABP FP inh, A3G deaminase, A3A deaminase)
Cc1ccc(C)c(-n2c(N)c(C(N)=O)sc2=S)c1	none (no result: PHOSPHO1 inh, eIF4H inh, PABP FP inh)
O=[N+]([O-])c1ccc(O)c(-c2cc(C(F)(F)F)nc(-c3ccccc3)n2)c1	none
Cc1cc(C)cc(N2C(=O)CC(Sc3nnnn3-c3ccccc3)C2=O)c1 (stereo unspecified)	none
O=C1NC(=S)N/C1=C/c1cccc([N+](=O)[O-])c1O	none
O=C(O)c1cc(-c2ccc(/C=C3/SC(=S)N(Cc4ccccc4)C3=O)o2)ccc1Cl	PHOSPHO1 inh 65, eIF4H inh 86, PABP FP inh active (no result: A3G deaminase, A3A deaminase)
N#Cc1c2c(c(NCCN3CCOCC3)n3c1nc1ccccc13)CCCC2	none
O=C(NCCCN1CCCC1=O)Nc1ccc([N+](=O)[O-])cc1	none
O=C(O)CNC(=O)CC1S/C(=N/N=C2\CSC(=O)N2)NC1=O (stereo unspecified)	PABP1 MLLE inh 42
CCN(CC)c1ccc(NC(=O)CSc2ccsc2[N+](=O)[O-])c(C)c1	eIF4H inh inconclusive, PABP FP inh active
O=C(CNC(=O)C1CCCCC1)NC1=NCCS1	PABP1 MLLE inh 40
O=S(=O)(c1ccc(NC(=S)Nc2ccc3c(c2)OCO3)cc1)N1CCOCC1	eIF4H inh 94.2, PABP FP inh active
CCOC(=O)c1sc(N(Cc2ccccc2)C(=O)CCl)nc1C	none
CC1(C)Oc2ccc3ccc(=O)oc3c2C(N2CCCCC2)C1O (stereo unspecified)	eIF4H inh 42
O=C(O)CNC(=O)CC1S/C(=N/N=C/c2ccccc2O)NC1=O (stereo unspecified)	none
Cc1ccc(S(=O)(=O)N2CCCC2CNC(=O)C(=O)NCc2ccccn2)cc1 (stereo unspecified)	none (no result: PHOSPHO1 inh, eIF4H inh, PABP FP inh)
O=C(NCC1CCCCC1)c1csc([C@@H]2C[C@H](O)[C@@H](CO)O2)n1	none (no result: PHOSPHO1 inh, eIF4H inh, PABP FP inh, A3G deaminase, A3A deaminase)
O=C(NNS(=O)(=O)c1ccccc1)c1cc2cc3ccccc3nc2s1	none
CNC(=S)N/N=C/c1ccc(C(C)C)cc1	none (no result: PHOSPHO1 inh, eIF4H inh, PABP FP inh)
O=C(N/N=C/c1ccco1)c1cccc(N2CCCC2=O)c1	eIF4H inh 91
Cc1ccc(C(=O)NC(Cc2cccc(C(F)(F)F)c2)C(=O)O)cc1 (stereo unspecified)	none (no result: PHOSPHO1 inh, eIF4H inh, PABP FP inh)
COc1ccc(NC(=O)C2(C)Cc3c(-c4ccc(N(C)C)cc4)ccnc3O2)cn1 (stereo unspecified)	none (no result: PHOSPHO1 inh, eIF4H inh, PABP FP inh, A3G deaminase, A3A deaminase)
CC(C)N(C)c1ncnc2c1ncn2[C@H]1CN(Cc2cccs2)C[C@@H](CO)O1	none (no result: PHOSPHO1 inh, eIF4H inh, PABP FP inh, A3G deaminase, A3A deaminase)
COc1ccc(-n2cc(-c3ccccc3)[nH]c2=S)cc1	none
CC(=O)Nc1c2c3c(cccc3n(C)c1=O)C(=O)c1ccccc1-2	none
CN(C)CCCNc1c2c(nc3ccccc13)CCC2	PABP FP inh active
CN1C(=O)c2ccc(N3CCCC3)cc2C1=O	eIF4H inh 71.5, PABP FP inh active
CN(CC(=O)NC(=O)NCc1ccco1)Cc1nc2ccccc2c(=O)[nH]1	eIF4H inh 69, PABP FP inh active
COc1ccc(S(=O)NC2CCCCC2)c(OC)c1C (stereo unspecified)	PHOSPHO1 inh 86.6
Cc1nn(-c2ccc(Cl)cn2)c2c1C(=O)CC(C)(C)C2Br (stereo unspecified)	none (no result: PHOSPHO1 inh, eIF4H inh, PABP FP inh, A3G deaminase, A3A deaminase)
Cc1cc(C)cc(N2C(=O)CC(Sc3ncn[nH]3)C2=O)c1 (stereo unspecified)	A3G deaminase 41
O=C(C1CCCO1)N1CCN(Cc2c(O)ccc3ccccc23)CC1 (stereo unspecified)	PHOSPHO1 inh 104
CCOC(=O)c1c(/N=C/N(C)C)sc(/C=N/Nc2ccccc2)c1-c1ccccc1Cl	PABP FP inh active
COc1cc([N+](=O)[O-])ccc1NC(=O)N1CCCCCC1	none
Cc1cccc(NC(=O)CCc2nnc3ccc(NCc4ccco4)nn23)n1	eIF4H inh 80
COc1ccccc1OCC(=O)Sc1ccc(C)cc1	PABP1 MLLE inh 36
CCOC(=O)CNc1nnc(SCC(=O)OCC)[nH]c1=O	PABP1 MLLE inh 46

Screening results (PubChem)
